{"source": "PubChem BioAssay", "key": {"[1]": {"assay": "Wnt pathway potentiators raising nuclear beta-catenin – imaging, WNT3A-conditioned medium, mouse C2C12, NPC library, primary screen (AID 1117326; in the data active = nuclear beta-catenin stimulation mostly above about 4.2%, no sharp cut-off; inactive = mostly below about 10%)", "conditions": "stronger effect = higher value"}, "[2]": {"assay": "stimulators of insulin release from INS-1E, primary screen, cell-based, 5 mM glucose, NPC library (AID 1117329;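 active = compound raises insulin release from rat beta cells at 5 mM glucose, no numeric limit stated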)", "conditions": "rat INS-1E insulin secretion, at 10 µM, stronger effect = higher value"}, "[3]": {"assay": "growth inhibition of GSK3B-pretreated HCT116 cells – cell-based, CellTiter-Glo, 0.2 to 20 µM (AID 1117336;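 active = compounds lowering colon cancer cell viability after pretreatment blocking the GSK3B kinase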)", "conditions": "HCT116 viability after GSK3B inhibitor, at 20 µM, stronger effect = higher value"}, "[4]": {"assay": "inhibition of endothelial tube formation, primary screen, imaging, VEGF stimulated, CD31 staining, tube area, NPC library (AID 1117340;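 active = compound that reduces growth-factor-driven endothelial tube area in a mixed cell culture, no cutoff stated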)", "conditions": "VEGF-stimulated ADSC/ECFC co-culture, at 10 µM, stronger effect = higher value"}, "[5]": {"assay": "GLP1 release stimulators, primary, NCI-H716, NPC library (AID 1117341;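 active = compound raises GLP1 secretion from the human gut endocrine cells, with no numeric limit stated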)", "conditions": "NCI-H716 cells, at 10 µM, stronger effect = higher value"}, "[6]": {"assay": "HCT116 colon cancer cell growth inhibition, primary screen, CellTiter-Glo luminescence, NPC library (AID 1117342;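 active = compounds that lower survival of HCT116 colon cancer cells in the luminescence readout, no numeric limit stated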)", "conditions": "at 20 µM (top of the series)"}, "[7]": {"assay": "reduced SW480 viability measured with CellTiter-Glo, NPC library, primary (AID 1117343;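 active = compounds that lower viability of the colon cancer cells in the luminescence readout, with no numeric limit stated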)", "conditions": "CellTiter-Glo luminescence; at 20 µM (top of the series) unless noted"}, "[8]": {"assay": "NPC library primary testing for decreased DLD-1 cell viability via CellTiter-Glo (AID 1117346;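 active = compounds that lower survival of DLD-1 colon cancer cells in the luminescence readout, no cutoff given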)", "conditions": "DLD-1 viability, CellTiter-Glo luminescence; at 20 µM (top of the series)"}, "[9]": {"assay": "EMT-state selective cytotoxicity in co-culture – imaging, PC-3E GFP, TEM4-18 mCherry, primary screen (AID 1345086;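 active = compounds killing one labelled cell type while sparing the other, by normalised counts and ratio limits, not self-fluorescent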;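 note: cells exposed to compound for 72 h before imaging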;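 for red/green cell ratio (normalised): normalised mesenchymal count divided by normalised epithelial count so high means epithelial killing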)", "conditions": "PC-3E GFP / TEM4-18 mCherry co-culture, imaging cell counts, at 1 µM"}, "[10]": {"assay": "viability loss with induced miR-34 in A549 – imaging, A549 dox-inducible miR-34, nuclei and caspase counts, primary screen (AID 1347080;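 active = compounds whose cell count with miR-34 switched on is under 0.7 times the count with it off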)", "conditions": "A549 miR-34 inducible, Hoechst nuclei count, 48 h"}, "[11]": {"assay": "MELAS cybrid and Rieske KO viability enhancers – cell-based, MELAS cybrids, Rieske KO mouse fibroblasts, CellTiter-Glo, primary screen (AID 1508586;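 active = mean z-score across replicates of 1.96 or higher in either the MELAS or the Rieske mutant cell line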;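 note: z relative to plate mean and SD of compound and empty wells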)", "conditions": "low glucose"}, "[12]": {"assay": "drug combination growth inhibition, ovarian cancer – cell-based, oncology-focused library, rucaparib conditional, profiling panel (AID 1508598)", "conditions": "patient-derived ovarian cancer cells, CellTiter-Glo viability, 144 h, stronger effect = lower value"}, "[13]": {"target": "NAD(+) hydrolase SARM1 (Homo sapiens) (UniProt Q6SZW1)", "sequence (Q6SZW1 whole entry, looked up)": "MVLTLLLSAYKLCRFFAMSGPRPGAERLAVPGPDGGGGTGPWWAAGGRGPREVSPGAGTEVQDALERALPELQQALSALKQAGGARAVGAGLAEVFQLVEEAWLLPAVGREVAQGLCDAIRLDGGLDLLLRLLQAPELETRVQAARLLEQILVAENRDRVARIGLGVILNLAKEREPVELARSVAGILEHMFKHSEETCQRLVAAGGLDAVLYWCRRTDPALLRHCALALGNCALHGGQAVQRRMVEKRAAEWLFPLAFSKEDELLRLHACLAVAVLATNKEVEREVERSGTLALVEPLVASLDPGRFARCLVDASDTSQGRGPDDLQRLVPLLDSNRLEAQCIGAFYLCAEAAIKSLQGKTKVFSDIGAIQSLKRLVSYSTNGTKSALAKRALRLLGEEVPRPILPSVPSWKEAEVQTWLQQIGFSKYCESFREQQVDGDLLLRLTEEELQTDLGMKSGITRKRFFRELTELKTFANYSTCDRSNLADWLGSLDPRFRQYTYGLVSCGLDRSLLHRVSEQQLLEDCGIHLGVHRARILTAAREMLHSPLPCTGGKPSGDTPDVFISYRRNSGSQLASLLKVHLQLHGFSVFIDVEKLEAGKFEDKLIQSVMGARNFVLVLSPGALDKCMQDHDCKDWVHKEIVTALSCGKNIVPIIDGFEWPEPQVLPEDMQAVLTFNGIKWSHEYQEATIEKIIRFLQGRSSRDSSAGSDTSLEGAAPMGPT", "assay": "blocking NAD cleavage by SARM1 SAM-TIR – cell lysate, NAD-Glo luminescence (AID 1508614;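 active = compound whose remaining NAD level is above about 45 nM, limit read from the data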)", "conditions": "SAM-TIR HEK293T lysate NADase, at 1 µM, stronger effect = higher value"}}, "note": "“And” between values parts separate entries of the source, which are not always exact repeats. Identical values can stand only once. The source made the active and inactive calls.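 Rule for the calls, unless noted: active = normalized viability below 100% at a tested concentration; inactive = the rest.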", "data": [{"smiles": "Cc1nc(Nc2ncc(C(=O)Nc3c(C)cccc3Cl)s2)cc(N2CCN(CCO)CC2)n1", "values": [{"measurement": "nuclear beta-catenin stimulation", "setting": "[1]; at 10 µM", "result": "69.4% (active)"}, {"measurement": "nuclear beta-catenin stimulation", "setting": "[1]; stimulation, at 2 µM", "result": 65.2, "unit": "%"}, {"measurement": "insulin secretion stimulation", "setting": "[2]", "result": "-0.7% (inactive)"}, {"measurement": "viability decrease", "setting": "[3]", "result": "-182% (inactive)"}, {"measurement": "tube area decrease", "setting": "[4]", "result": "62.2% (active)"}, {"measurement": "GLP1 secretion stimulation", "setting": "[5]", "result": "2.2% (inactive)"}, {"measurement": "inhibition of viability", "setting": "[6]", "result": "69.7% (active)"}, {"measurement": "viability decrease (inhibition)", "setting": "[7]", "result": "87.2% (active)"}, {"measurement": "viability decrease (inhibition)", "setting": "[8]", "result": "100% (active)"}, {"measurement": "red/green cell ratio (normalised)", "setting": "[9]; actives lie on both sides, counts scaled to control wells, 1 = unselective", "result": "1.54 (inactive)"}, {"measurement": "normalised cell number", "setting": "[9]; measured here: epithelial PC-3E GFP cell survival", "result": 0.38}, {"measurement": "normalised cell number", "setting": "[9]; measured here: mesenchymal TEM4-18 mCherry cell survival", "result": 0.58}, {"measurement": "fold change", "setting": "[10]; stronger effect = lower value, cell number ratio, induced over uninduced", "result": "0.896 (inactive) and 0.9 (inactive)"}, {"measurement": "fold change", "setting": "[10]; measured here: relative caspase fold change +Dox/-Dox", "result": "0.654 and 0.731"}, {"measurement": "cell count", "setting": "[10]; measured here: total cells with miR-34 induction, stronger effect = lower value", "result": "470 and 582"}, {"measurement": "cell count", "setting": "[10]; measured here: total cells without miR-34 induction", "result": "524 and 647"}, {"measurement": "z-score", "setting": "[11]; MELAS cybrid survival, CellTiter-Glo 48 h, stronger effect = higher value", "result": "4.95 (active)"}, {"measurement": "z-score", "setting": "[11]; Rieske KO mouse fibroblast survival, CellTiter-Glo 72 h", "result": -1.77}, {"measurement": "viability", "setting": "[12]; at 0.000305 µM, OCI-C5x cells, with rucaparib 10 µM, 100% = cells with rucaparib alone", "result": "102% (inactive)"}, {"measurement": "viability", "setting": "[12]; at 0.000305 µM, OCI-C5x cells, without rucaparib", "result": "117% (inactive)"}, {"measurement": "viability", "setting": "[12]; at 0.000305 µM, OCI-P5x cells, with rucaparib 20 µM, 100% = cells with rucaparib alone", "result": "103% (inactive)"}, {"measurement": "viability", "setting": "[12]; at 0.000305 µM, OCI-P5x cells, without rucaparib", "result": "98.9% (active)"}, {"measurement": "viability", "setting": "[12]; at 0.00122 µM, OCI-C5x cells, with rucaparib 10 µM, 100% = cells with rucaparib alone", "result": "99.9% (active)"}, {"measurement": "viability", "setting": "[12]; at 0.00122 µM, OCI-C5x cells, without rucaparib", "result": "114% (inactive)"}, {"measurement": "viability", "setting": "[12]; at 0.00122 µM, OCI-P5x cells, with rucaparib 20 µM, 100% = cells with rucaparib alone", "result": "54.8% (active)"}, {"measurement": "viability", "setting": "[12]; at 0.00122 µM, OCI-P5x cells, without rucaparib", "result": "97.2% (active)"}, {"measurement": "viability", "setting": "[12]; at 0.00488 µM, OCI-C5x cells, with rucaparib 10 µM, 100% = cells with rucaparib alone", "result": "107% (inactive)"}, {"measurement": "viability", "setting": "[12]; at 0.00488 µM, OCI-C5x cells, without rucaparib", "result": "108% (inactive)"}, {"measurement": "viability", "setting": "[12]; at 0.00488 µM, OCI-P5x cells, with rucaparib 20 µM, 100% = cells with rucaparib alone", "result": "52.6% (active)"}, {"measurement": "viability", "setting": "[12]; at 0.00488 µM, OCI-P5x cells, without rucaparib", "result": "81.3% (active)"}, {"measurement": "viability", "setting": "[12]; at 0.0195 µM, OCI-C5x cells, with rucaparib 10 µM, 100% = cells with rucaparib alone", "result": "77.4% (active)"}, {"measurement": "viability", "setting": "[12]; at 0.0195 µM, OCI-C5x cells, without rucaparib", "result": "87.9% (active)"}, {"measurement": "viability", "setting": "[12]; at 0.0195 µM, OCI-P5x cells, with rucaparib 20 µM, 100% = cells with rucaparib alone", "result": "27.3% (active)"}, {"measurement": "viability", "setting": "[12]; at 0.0195 µM, OCI-P5x cells, without rucaparib", "result": "53.6% (active)"}, {"measurement": "viability", "setting": "[12]; at 0.0781 µM, OCI-C5x cells, with rucaparib 10 µM, 100% = cells with rucaparib alone", "result": "68.4% (active)"}, {"measurement": "viability", "setting": "[12]; at 0.0781 µM, OCI-C5x cells, without rucaparib", "result": "72.4% (active)"}, {"measurement": "viability", "setting": "[12]; at 0.0781 µM, OCI-P5x cells, with rucaparib 20 µM, 100% = cells with rucaparib alone", "result": "17% (active)"}, {"measurement": "viability", "setting": "[12]; at 0.0781 µM, OCI-P5x cells, without rucaparib", "result": "31.8% (active)"}, {"measurement": "viability", "setting": "[12]; at 0.313 µM, OCI-C5x cells, with rucaparib 10 µM, 100% = cells with rucaparib alone", "result": "69.2% (active)"}, {"measurement": "viability", "setting": "[12]; at 0.313 µM, OCI-C5x cells, without rucaparib", "result": "71.6% (active)"}, {"measurement": "viability", "setting": "[12]; at 0.313 µM, OCI-P5x cells, with rucaparib 20 µM, 100% = cells with rucaparib alone", "result": "17% (active)"}, {"measurement": "viability", "setting": "[12]; at 0.313 µM, OCI-P5x cells, without rucaparib", "result": "28.4% (active)"}, {"measurement": "viability", "setting": "[12]; at 1.25 µM, OCI-C5x cells, with rucaparib 10 µM, 100% = cells with rucaparib alone", "result": "66.7% (active)"}, {"measurement": "viability", "setting": "[12]; at 1.25 µM, OCI-C5x cells, without rucaparib", "result": "71.4% (active)"}, {"measurement": "viability", "setting": "[12]; at 1.25 µM, OCI-P5x cells, with rucaparib 20 µM, 100% = cells with rucaparib alone", "result": "16.6% (active)"}, {"measurement": "viability", "setting": "[12]; at 1.25 µM, OCI-P5x cells, without rucaparib", "result": "24.3% (active)"}, {"measurement": "viability", "setting": "[12]; at 5 µM, OCI-C5x cells, with rucaparib 10 µM, 100% = cells with rucaparib alone", "result": "44.6% (active)"}, {"measurement": "viability", "setting": "[12]; at 5 µM, OCI-C5x cells, without rucaparib", "result": "51.1% (active)"}, {"measurement": "viability", "setting": "[12]; at 5 µM, OCI-P5x cells, with rucaparib 20 µM, 100% = cells with rucaparib alone", "result": "2.14% (active)"}, {"measurement": "viability", "setting": "[12]; at 5 µM, OCI-P5x cells, without rucaparib", "result": "10.5% (active)"}, {"measurement": "remaining NAD", "setting": "[13]", "result": "10 nM (inactive)"}]}]}
